Data on 40 molecules can be found in PubChem BioAssay (NCATS).

Residues, ends and D or L forms follow the SMILES beside them. *: point of attachment. Cbz = O=C(OCc1ccccc1)*

This experiment can be described thus: qHTS profiling of the MIPE4 collection as inhibitors of Plasmodium falciparum (DD2) proliferation (Rep 2) (AID 743346). The conditions noted are these: P. falciparum Dd2 in erythrocytes, SYBR Green DNA, 72 h; at 28.5 µM unless noted. The text has this:
Plasmodium falciparum is a virulent malarial parasite that kills 1-2 million people worldwide each year. Transmitted by mosquitoes, the sporozoite form of the parasite enters the blood stream to infect hepatocytes, where they become merozoites that infect red blood cells (erythrocytes). Within erythrocytes, merozoites begin a […] cycle of growth and division, after which the parasite is released to infect new red blood cells. Gametocytes, which form within erythrocytes as well, circulate in the bloodstream and are ingested by the mosquito, thereby completing the life cycle. To profile malarial isolates for differential chemical responses and to identify inhibitors of malarial growth, an assay that measures P. falciparum growth and replication within erythrocytes was employed. This assay uses a DNA binding fluorescent dye (SYBR Green) to detect parasite DNA following cell lysis. Because mature erythrocytes lack DNA, only Plasmodium-derived DNA is detected.
The SYBR Green viability assay was adapted from a method described previously (Plouffe et al., 2008). For screening 3 ul culture medium was dispensed into 1536 well black clear bottom plates (Aurora Biotechnologies) using a Multidrop Combi (Thermo Fisher Scientific Inc.), 23 nL compounds in DMSO were added by a pin tool (Kalypsys), and 5 ul of erythrocytes infected with P. falciparum (0.3% parasitemia, 2.5% hematocrit final concentration) were added. The plates were incubated at 37 C in a humidified incubator in 5% CO2 for 72 h, and 2 ul lysis buffer (20 mM Tris HCl, 10 mM EDTA, 0.16% saponin, 1.6% triton X, 10X SYBR Green I supplied as 10,000X […] by Invitrogen) was added to each well. The plates were mixed for 25 sec with gentle shaking and incubated overnight at room temperature in the dark. The following morning, fluorescence intensity at 485(14) nm excitation and 535(25) nm emission wavelengths was measured on an EnVision (Perkin Elmer) plate reader. Plate reads were normalized relative to the control inhibitor (0.29 uM artemisinin) and vehicle (DMSO) wells present on each plate and then corrected by an algorithm using vehicle-only control plates at the beginning and end of the compound plate stack.
On the technique in general: In qHTS, concentration-response curves come from the screen itself.
For `C=CC(=O)Nc1cccc(Nc2nc(NC3CCC(N(C)C)CC3)nc3c2ncn3C(C)C)c1` (stereo not given), the parasite growth, % of control (lower = inhibition) came out at 35.4%.

Regarding `Cc1ccc(-n2[nH]c(C)c(N=Nc3cccc(-c4cccc(C(=O)O)c4)c3O)c2=O)cc1C`, the parasite growth, % of control (lower = inhibition) is 72.1%.

As for `C[C@@]12C[C@@]3(O)O[C@@H](O1)[C@]1(COC(=O)c4ccccc4)[C@@H]3C[C@@]12O[C@@H]1O[C@H](CO)[C@@H](O)[C@H](O)[C@@H]1O`, the parasite growth, % of control (lower = inhibition) was 141%.

Turning to `COC(=O)C=CC(=O)OC`, the parasite growth, % of control (lower = inhibition) is 71.3%.

Take `Cn1cc(C[C@@H](N)C(=O)O)c2ccccc21`: the parasite growth, % of control (lower = inhibition) worked out at 107% [at 9.64 µM].

As to `OC[C@@H](O)[C@@H](O)[C@H](O)[C@@H](O)CO`, the parasite growth, % of control (lower = inhibition) came to 92%.

As to `CC(C)c1cc(C(C)C)c(CC(=O)NS(=O)(=O)Oc2c(C(C)C)cccc2C(C)C)c(C(C)C)c1`, the parasite growth, % of control (lower = inhibition) was determined as 80.1%.

On to `Cn1c(Nc2ccc(C(F)(F)F)cc2)nc2cc(Oc3ccnc(-c4ncc(C(F)(F)F)[nH]4)c3)ccc21`, for which the parasite growth, % of control (lower = inhibition) is 19.4%.

In the case of `CC(=O)N1CCN(c2ccc(OCc3nn(C)c(C)c3-c3cccc4c(CCCOc5cccc6ccccc56)c(C(=O)O)n(Cc5cccnc5)c34)cc2)CC1`, the parasite growth, % of control (lower = inhibition) came to 10.7%.

For the molecule `CC(=O)O[C@]1(C(C)=O)CC[C@H]2[C@@H]3C=C(C)C4=CC(=O)CC[C@]4(C)[C@@H]3CC[C@@]21C`, the parasite growth, % of control (lower = inhibition) came out at 18.8%.

In the case of `CN1C(C(=O)Nc2ccccn2)=C(O)c2sc(Cl)cc2S1(=O)=O`, the parasite growth, % of control (lower = inhibition) stood at 50.9%.

For the molecule `C[C@H]1COc2c(N3CCN(C)CC3)c(F)cc3c(=O)c(C(=O)O)cn1c23`, the parasite growth, % of control (lower = inhibition) is 49.2%.

`CC[C@H]1OC(=O)[C@H](C)[C@@H](O[C@H]2C[C@@](C)(OC)[C@@H](O)[C@H](C)O2)[C@H](C)[C@@H](O[C@@H]2O[C@H](C)C[C@H](N(C)C)[C@@H]2O)[C@](C)(OC)C[C@@H](C)C(=O)[C@H](C)[C@@H](O)[C@]1(C)O`: the parasite growth, % of control (lower = inhibition) amounted to 66.9%.

On to `COc1ccc(Nc2cc(-c3cnc(N)nc3)nc(N3CCOCC3)n2)cn1`, for which the parasite growth, % of control (lower = inhibition) is 27.1%.

`NC[C@H]1O[C@H](O[C@H]2[C@@H](O)[C@@H](O[C@H]3O[C@H](CO)[C@@H](O)[C@H](N)[C@@H]3O)[C@H](N)C[C@@H]2N)[C@H](N)C[C@H]1O`: the parasite growth, % of control (lower = inhibition) was found to be 78%.

Turning to `CCOC(=O)C1=C(C)NC(=S)NC1c1cccc(O)c1` (stereo not given), the parasite growth, % of control (lower = inhibition) came to 85.5%.

On to `CC(C)Oc1ccc(C(=O)N[C@H](CNC(=O)CN(C)C)Cc2ccc(-c3cn4cccc([C@H](C)O)c4n3)cc2)cc1Cl`, for which the parasite growth, % of control (lower = inhibition) is 12.6%.

On to `COc1ccc2cc([S+]([O-])Cc3ncc(C)c(OC)c3C)nc2c1`, for which the parasite growth, % of control (lower = inhibition) was determined as 61.5%.

Consider `O=C(O)[C@H](CC(=O)N1C[C@@H]2CCCC[C@H]2C1)Cc1ccccc1`, for which the parasite growth, % of control (lower = inhibition) was 69.7%.

`N#Cc1c(C2CCNCC2)cc(-c2c(O)cccc2OCC2CC2)nc1N`: the parasite growth, % of control (lower = inhibition) came to 15.7%.

In the case of `C[C@]12CC[C@@H]3c4ccc(O)cc4CC[C@H]3[C@H]1CC[C@H]2O`, the parasite growth, % of control (lower = inhibition) came to 74%.

Regarding `CC(C)C[C@@H](C=O)NC(=O)[C@H](CC(C)C)NC(=O)[C@H](CC(C)C)NC(=O)OCc1ccccc1` (Cbz-Leu-Leu-Leu-aldehyde), the parasite growth, % of control (lower = inhibition) amounted to 8.46%.

As for `CCCCCCCN(CC)CCCC(O)c1ccc(NS(C)(=O)=O)cc1` (stereo not given), the parasite growth, % of control (lower = inhibition) was found to be 72%.

Take `COc1cc(CCc2cc(NC(=O)c3ccc(N4C[C@@H](C)N[C@@H](C)C4)cc3)n[nH]2)cc(OC)c1`: the parasite growth, % of control (lower = inhibition) was 43.7%.

For the molecule `COc1cc2c(cc1O)CCC1C2CC[C@@]2(C)C1CC[C@@H]2O` (stereo not given in full), the parasite growth, % of control (lower = inhibition) came to 67%.

Consider `COc1ccc(C=Cc2cc(OC)c(OC)c(OC)c2)cc1NC(=O)[C@H](N)CO`, for which the parasite growth, % of control (lower = inhibition) amounted to 79.9%.

Regarding `Nc1ccc(C(=O)Nc2cccc(-c3nc(N4CCOCC4)c4oc5ncccc5c4n3)c2)cn1`, the parasite growth, % of control (lower = inhibition) amounted to 9.55%.

With `COC1=C2C[C@@H](C)C[C@H](OC)[C@@H](O)[C@@H](C)C=C(C)[C@H](OC(N)=O)[C@@H](OC)C=CC=C(C)C(=O)NC(=CC1=O)C2=O`, the parasite growth, % of control (lower = inhibition) was 11.9%.

Turning to `CS[C@H]1SC[C@@H]2C(=O)N(C)[C@H](C(C)C)C(=O)OC[C@H](NC(=O)c3cnc4ccccc4n3)C(=O)N[C@H](C)C(=O)N(C)[C@@H]1C(=O)N(C)[C@H](C(C)C)C(=O)OC[C@H](NC(=O)c1cnc3ccccc3n1)C(=O)N[C@H](C)C(=O)N2C`, the parasite growth, % of control (lower = inhibition) was 7.64%.

In the case of `Cc1cnn(C)c1C(=O)Nc1cc(Nc2ccc3c(C=Cc4ccccn4)n[nH]c3c2)ccc1F`, the parasite growth, % of control (lower = inhibition) was 19.1%.

As to `CC(=O)OCC(=O)[C@@]1(O)CC[C@H]2[C@@H]3CCC4=CC(=O)CC[C@]4(C)[C@@H]3C(=O)C[C@@]21C`, the parasite growth, % of control (lower = inhibition) is 122%.

On to `CC(C)(C)c1nc2c3cc[nH]c(=O)c3c3cc(F)ccc3c2[nH]1`, for which the parasite growth, % of control (lower = inhibition) was 62%.

`c1ccc2c(Oc3nc(Nc4ccc(N5CCOCC5)cc4)c4ncn(C5CCCCC5)c4n3)cccc2c1`: the parasite growth, % of control (lower = inhibition) was found to be 33.7%.

In the case of `Cc1cnc(Nc2ccc(N3CCN(C)CC3)cc2)nc1Nc1cccc(S(=O)(=O)NC(C)(C)C)c1`, the parasite growth, % of control (lower = inhibition) was found to be 12.4%.

Turning to `CC(=O)ON=C1C(c2c(O)[nH]c3cc(Br)ccc23)=Nc2ccccc21`, the parasite growth, % of control (lower = inhibition) is 6.05%.

Take `CS(=O)(=O)N1CCc2c(-c3cnc(N)nc3)nc(N3CCOCC3)nc21`: the parasite growth, % of control (lower = inhibition) was 6.07%.

On to `C=CC[C@@H]1C=C(C)C[C@H](C)C[C@H](OC)[C@H]2O[C@@](O)(C(=O)C(=O)N3CCCC[C@H]3C(=O)O[C@H](C(C)=C[C@@H]3CC[C@H](O)[C@H](OC)C3)[C@@H](C)[C@@H](O)CC1=O)[C@@H](C)C[C@@H]2OC`, for which the parasite growth, % of control (lower = inhibition) stood at 10.3%.

On to `CN(C)c1ccc(C(=O)NCCCCCCC(=O)NO)cc1`, for which the parasite growth, % of control (lower = inhibition) was 8.85%.

For the molecule `CCc1cc(C(C)=NOCc2ccc(C3CCCCC3)c(C(F)(F)F)c2)ccc1CN1CC(C(=O)O)C1`, the parasite growth, % of control (lower = inhibition) is 41.3%.

On to `COc1cc(N2CCC(C(N)=O)CC2)ccc1Nc1nc(N)c(Cl)c(Nc2ccccc2S(=O)(=O)C(C)C)n1`, for which the parasite growth, % of control (lower = inhibition) came to 35.9%.
